In the supplement of paper PMC6555819:

What was measured:
Assay in all cases: PBM binding z-score (relative to random genomic background probes); higher = stronger binding; sequences stand for … in GC…GCGATTGACAGCGTAGAATGAAGG
[1] = system: FXR:RXRa (NR concentration 270 nM, RXRa partner concentration 90 nM)
Procedure, shortened: (§1)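 For binding z-scores, the reference was random background probes on custom Agilent 4×180K protein-binding microarrays. These arrays were incubated 1 h with ligand-free nuclear receptor dimers in PBS pH 7.4, 2% milk, 0.02% Triton X-100, 1 mM DTT, 0.2 mg/mL BSA and 0.4 mg/ml salmon testes DNA. Fluorescence was scanned after antibody detection of each partner (one per run) and regression-normalized.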

[2] = system: LXRa:RXRa (NR concentration 270 nM, RXRa partner concentration 90 nM)
Procedure, shortened: as §1

[3] = system: LXRa homodimer (NR concentration 270 nM)
Procedure, shortened: as §1

[4] = system: LXRb:RXRa (NR concentration 270 nM, RXRa partner concentration 90 nM)
Procedure, shortened: as §1

[5] = system: LXRb homodimer (NR concentration 270 nM)
Procedure, shortened: as §1

[6] = system: PPARa:RXRa (NR concentration 270 nM, RXRa partner concentration 90 nM)
Procedure, shortened: as §1

[7] = system: PPARg:RXRa (NR concentration 180 nM, RXRa partner concentration 90 nM)
Procedure, shortened: as §1

[8] = system: PPARg:RXRa 270nM:90nM, anti-RXR (NR concentration 270 nM, RXRa partner concentration 90 nM)
Procedure, shortened: as §1

[9] = system: PPARg:RXRa 30nM:10nM, anti-RXR (NR concentration 30 nM, RXRa partner concentration 10 nM)
Procedure, shortened: as §1

[10] = system: PPARg:RXRa 90nM:30nM, anti-RXR (NR concentration 90 nM, RXRa partner concentration 30 nM)
Procedure, shortened: as §1

Sequence | PBM binding z-score [1] | PBM binding z-score [2] | PBM binding z-score [3] | PBM binding z-score [4] | PBM binding z-score [5] | PBM binding z-score [6] | PBM binding z-score [7] | PBM binding z-score [8] | PBM binding z-score [9] | PBM binding z-score [10]
TGAATGAGGTTAACGATCAGGGAACGTGGCGTCG | 1.98 | 1.82 | -0.477 | 0.806 | -0.194 | 3.2 | 2.41 | 2.48 | 0.951 | 1.83
TTACCAAGGTGAATGTCGTTGATCCCTCTGTAGA | 0.755 | 0.993 | -0.247 | 0.681 | -0.413 | 1.51 | 0.279 | 1.04 | 0.788 | 0.922
TCATATAGGTAAACGTGAAAGTCGAACGATATGA | 0.211 | 0.332 | -0.204 | 0.164 | 0.105 | 1.33 | 1.44 | 2.44 | 3.42 | 2.86
TCTAGCAGCCCAGAGGGTCACTCAAGAGGTACGG | 0.547 | 0.531 | -0.652 | 1.01 | -1.12 | 1.92 | 0.566 | 1.13 | 1.45 | 1.2
TCGAGGAGGTTAGTCGGGGCATTCAGCCAACATA | 0.421 | 0.675 | -0.136 | 1.21 | -0.337 | 1.43 | -0.118 | 0.893 | 1.23 | 0.779
CGAACGAGGGCATCAGTTGATAGCAAATGCCGAT | 0.292 | 0.0604 | -0.396 | 0.107 | -0.651 | 1.19 | 1.1 | 0.934 | -0.0649 | 0.293
ATCTCTAGGTAACCAAGTTCAGAGAATGCCGAAC | 0.204 | 0.722 | 0.915 | 0.628 | 0.739 | 1.2 | 0.721 | 0.986 | -0.0566 | 0.52
CCGAGTAGGTTATGGGGCGTTCAGGCAACGGTGA | 0.244 | 0.548 | -0.0765 | 0.47 | -0.285 | 1.67 | 2.44 | 3.87 | 1.97 | 3.39
TCCAGCAGGCCAGAGGGTCACTCAAGAGGTACGG | 0.97 | 1.16 | -0.45 | 1.18 | -1.14 | 2.23 | 0.983 | 1.87 | 1.59 | 1.79
CTAGACAGGTGAGAAGGTAACTCAGCCTCGATTA | -0.0745 | -0.0361 | -0.246 | -0.171 | -0.733 | 0.677 | 0.508 | 0.818 | 0.0715 | 0.577
CCATACGGGTCACGAGGTTATAGCACGACGAGCG | 6.99 | 4.32 | 0.528 | 3.79 | -0.0225 | 5.93 | 7.19 | 6.47 | 3.55 | 5.37
TCATATAGGTAAACAGGTGCAAGTCCGTAAGTTA | 0.886 | 1 | 0.433 | 1.02 | -0.121 | 1.65 | 1.1 | 2.53 | 3.85 | 3.12
TCATATAGGTAATACAGGGGAAAGTCGGCATCTA | 1.29 | 1.31 | 0.263 | 1.21 | 0.513 | 1.55 | 1.01 | 2.49 | 4.47 | 3.25
GCTGCTAGGTCAAGTGATGGTCAGCTAAAGCTCG | 4.09 | 3.01 | 0.152 | 1.9 | -0.0819 | 3.57 | 2.46 | 3.13 | 0.591 | 2.12
AATACAGAGTCACTAGGCCAGAGTAGGTACGAAT | -0.115 | -0.0616 | -0.358 | -0.555 | -0.252 | 0.626 | 1.31 | 0.617 | 0.184 | 0.718
TCGAGTAGGTTACCAATGGGGCAGTCAGCTTTCT | 0.254 | 0.465 | -0.934 | 0.266 | -0.413 | 1.05 | 0.211 | 1.04 | 1.06 | 0.984
GCGGCTGGGGCAAAGCAGGTTACCATAAGGTTGG | 0.63 | 0.104 | -0.673 | 0.159 | -0.912 | 0.636 | 0.139 | -0.304 | -0.825 | -0.577
TCGAGTAGGTTACCATTGGGGCATTCAGCTTTCT | 0.101 | 1.68 | -0.373 | 0.964 | -0.492 | 0.792 | 0.0586 | 1.23 | 0.995 | 1.17
AGAACGAGGGCAATGAGTTGATAGTACGGGTGGC | 0.224 | 0.29 | -0.524 | -0.18 | -0.473 | 1.56 | 1.5 | 0.768 | 0.0705 | 0.415
GCAGACAGGTGAAACGCAGGTAACGCAGGGTGGC | -0.151 | -0.229 | -0.631 | -0.357 | -1.09 | 0.749 | 0.665 | -0.038 | -0.74 | -0.0828
CCTGCTAGGTCAATGGTCAGATAAAGCAGCTCGC | 2.9 | 2.29 | 0.316 | 1.61 | -0.124 | 3.15 | 4.67 | 5.1 | 2.77 | 4.96
CGTCCAAGATCAAAGGTCAGTGAAGAGATGACGG | 3.66 | 3.73 | 1.53 | 3.21 | 0.413 | 4.84 | 5.29 | 5.82 | 3.81 | 5.56
CCTGGTAGGTCAATGGTCAGCTAAAGCAGCTCGC | 3.32 | 2.64 | 0.425 | 1.98 | 0.463 | 3.77 | 6.52 | 6.4 | 4.37 | 6.53
